Sampled rows, rich in hits. Any-hit rate of the full collection: about 3.9%.
SUMO Mot1 rescue: blocks SUMOylation pathway, rescuing yeast Mot1-301 growth; growth rescue, % at 18.8 µM; 320,000 tested, 1% active; S. cerevisiae Mot1-301 growth rescue, ATP luminescence, 38.5C; percent above DMSO median, 100 means doubled; AID 2716;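 active = every valid replicate shows activation above 250% relative to neutral control wells; inactive = the rest, any valid replicate at or below 250%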;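 also: OY570 slx delta 5 strain wells were the positive control but not used for scaling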
NSD2 HMT inh: blocks human histone methyltransferase NSD2 | 310,000 tested, 0.54% active | NSD2 peptide methylation, AlphaScreen, 120 min | inhibition, % at 12.5 µM; in the data active = inhibition above about 50%
Casp6 inh: blocks human caspase-6 cleavage activity. P55212. purified caspase-6, Z-VEID-R110 cleavage fluorescence. inhibition, % at 12.5 µM. 350,000 tested, 0.53% active;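 active = mean inhibition across replicates at least about 35%, with every replicate also reaching that limit, limit read from the data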;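 also: 0% = median of neutral control wells and 100% = no fluorescence left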
Target sequence (P55212 24-179 limits assumed): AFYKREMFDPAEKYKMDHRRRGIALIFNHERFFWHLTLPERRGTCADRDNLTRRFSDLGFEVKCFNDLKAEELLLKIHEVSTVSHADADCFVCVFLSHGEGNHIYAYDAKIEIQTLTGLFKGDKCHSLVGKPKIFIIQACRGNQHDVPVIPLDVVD
Target sequence (P55212 194-293 limits assumed): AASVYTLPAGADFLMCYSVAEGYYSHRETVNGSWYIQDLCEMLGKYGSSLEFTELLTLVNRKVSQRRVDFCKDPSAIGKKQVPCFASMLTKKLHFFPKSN
CDK5 inh: inhibitors of human CDK5/p35 kinase. Q00535+Q15078. Recombinant CDK5/p35, ADP-Glo luminescence, 60 min. inhibition, % at 10 µM. 330,000 tested, 0.01% active. AID 488839;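 active = highest replicate inhibition of at least 50% and at least 75% of replicates reaching 50%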;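 also: plate controls were DMSO neutral control for no effect and GW8510 at 10 µM for full effect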
Glyco luc inh: N-linked glycosylation inhibition. AID 588692. reporter increase, % at 12.5 µM. 360,000 tested, 0.23% active. D54 ERlucT glycosylation luciferase reporter, 24 h; percent of 100 nM tunicamycin response;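 active = mean luciferase reporter signal, scaled so untreated is 0 and the glycosylation-blocking control 100, at or above a set limit in every replicate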;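 also: luciferase carries N-glycosylation sites so blocking glycosylation raises the light; 0% = median of neutral control wells and 100% = median of 100 nM tunicamycin wells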
ALR H2O2 inh: human ALR oxidase inhibition via reduced H2O2 | inhibition, % (concentration not given with the values) | AID 485317 | P55789 | purified ALR, DTT oxidation, H2O2 HRP-luminol luminescence | 290,000 tested, 3.8% active;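 active = mean replicate inhibition above about 79%, with every replicate also reaching it, limit read from the data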
Target sequence (P55789 whole entry, looked up): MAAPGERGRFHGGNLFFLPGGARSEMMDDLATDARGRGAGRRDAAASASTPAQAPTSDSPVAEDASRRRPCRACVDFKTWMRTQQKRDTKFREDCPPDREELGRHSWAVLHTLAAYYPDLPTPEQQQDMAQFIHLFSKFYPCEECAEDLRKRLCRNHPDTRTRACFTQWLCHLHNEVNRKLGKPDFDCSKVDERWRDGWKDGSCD
* = called active by the depositor; ? = inconclusive; · = not tested or not shown.

SMILES | SUMO Mot1 rescue | NSD2 HMT inh | Casp6 inh | CDK5 inh | Glyco luc inh | ALR H2O2 inh
COc1ccc(/C=C(\C#N)c2nc3ccccc3[nH]2)cc1O | · | -4 | 5 | 1 | -2 | ·
COc1cccc2cc(C(=O)NCc3ccco3)c(=O)oc12 | -7 | 1 | 5 | 1 | 0 | -3
Nc1cccc(-c2cn3cccnc3n2)c1 | 119 | -5 | 1 | 2 | 2 | 99*
O=C(C[C@H]1CC[C@@H]2[C@H](COC[C@H](O)CN2C(=O)c2ccccc2)O1)NC1Cc2ccccc2C1 | · | · | -2 | · | · | ·
COc1ccc2c(C(=O)CN3CCC(C)CC3)c[nH]c2c1 | -12 | 1 | · | 1 | 0 | 1
S=c1[nH]nc(-c2ccc(Cl)cc2)n1/N=C/C=C/c1ccco1 | -28 | 20 | 19 | 2 | 1 | 99*
Cc1cc(C(F)(F)F)c(C#N)c(SCC(=O)Nc2nc3cc(Br)ccc3s2)n1 | 2 | · | -2 | 0 | -2 | 0
CCOC(=O)c1ccc2c(c1)[nH]c(=S)n2CC | 9 | -1 | 2 | 2 | 6 | 83*
O=C(O)CNC(=O)c1cccc(C(F)(F)F)c1 | -3 | -1 | -2 | 1 | 0 | -3
CCc1ccccc1Nc1nc2ccccc2n1C | 45 | -1 | -1 | -2 | 2 | 98*
N#C/C(=C/c1ccc(N2CCOCC2)o1)c1ccc(Br)cc1 | -39 | 6 | · | 1 | ? | 92*
Cc1ccc2c(c1)N(Cc1ccccc1)C(=O)C(C)O2 (configuration not stated) | · | -2 | -5 | · | 0 | ·
COc1ccc(C(C2C(=O)CC(C)(C)CC2=O)C2C(=O)CC(C)(C)CC2=O)cc1CO | 7 | -2 | 0 | 1 | -1 | 96*
O=C(COC(=O)CSc1ccc(Br)cc1)NCc1ccco1 | -1 | 1 | -47 | 1 | 0 | 13
O=C(CN1CCOCC1)NCC[C@@H]1CC[C@H](NC(=O)Cc2ccccn2)[C@H](CO)O1 | · | · | 1 | · | · | ·
CC(C)Cc1c2c([nH]c(=S)c1C#N)CCCC2 | 37 | 1 | · | 4 | 0 | ·
Cc1cc(C)c2sc(NC(=O)c3ccc([N+](=O)[O-])o3)nc2c1 | 67 | · | 1 | -1 | 44* | -14
CCOC(=O)c1[nH]c2ccccc2c1N=CN(C)C | 122 | 0 | · | 0 | 2 | 99*
COc1ccc(C2CC(c3ccccc3)=NN2c2ccccc2)c(C(=O)O)c1OC (configuration not stated) | -2 | -9 | 2 | -2 | 0 | 99*
COc1ccc(C(=O)Nc2ccc3c(c2)nc2n3CCSC2)cc1 | 13 | -2 | · | 0 | -2 | 99*
O=C(CSCc1ccccc1Cl)N1CCN(c2ccccn2)CC1 | 174 | -1 | · | 1 | 1 | 99*
Cc1cccc(-c2nc(CSCC(=O)NCc3cccs3)c(C)o2)c1 | -7 | · | · | 0 | 0 | 98*
CN1[C@H](CO)[C@@H]2c3ccccc3N(C(=O)Nc3ccccc3F)C[C@@H]21 | · | · | 1 | · | · | ·
CCOC(=O)c1c(C)[nH]c2cc(Br)c(O)cc12 | 0 | 0 | · | -3 | 1 | 11
O=C(Nc1ccc(F)cc1)N[C@@H]1CC[C@H](CCNS(=O)(=O)c2cccc(Cl)c2)O[C@H]1CO | · | · | 1 | · | · | ·
SMILES | SUMO Mot1 rescue | NSD2 HMT inh | Casp6 inh | CDK5 inh | Glyco luc inh | ALR H2O2 inh
O=C(NCCN1CCCC1)[C@@H]1[C@@H](CO)[C@@H]2Cn3c(cccc3=O)[C@H]1N2C(=O)NC1CCCC1 | · | · | -35 | · | · | ·
CC(=O)N(C)c1ccc(NC(=O)Cc2cccs2)cc1 | 1 | 0 | 38* | 0 | 1 | -11
CCn1c(-c2cc(-c3ccccc3)sc2N)n[nH]c1=S | 11 | 7 | 4 | 2 | 3 | 99*
O=C(C1CCCN1S(=O)(=O)c1cccc2cccnc12)N1CCN(c2ccccc2)CC1 (configuration not stated) | 240 | · | 1 | -1 | -3 | 88*
CCOc1cc(-c2cc(-c3ccc(C)cc3)nc(N)c2C#N)ccc1O | -14 | 1 | · | 2 | 3 | 44
Cc1ccc(S(=O)(=O)N(C)/N=C/C=C/c2ccccc2)cc1 | -4 | 0 | · | -2 | 2 | ·
O=C(c1ccncc1)N1C[C@@H]2[C@H](c3ccccc31)[C@@H](CO)N2C(=O)Nc1ccccc1Cl | · | · | -6 | · | · | ·
